Data: PubChem BioAssay (NCATS)
Values joined by “and” are separate entries in the source; they are usually repeats but may differ in a detail not shown here. Equal values may be shown once. Results filed as inconclusive are left out. Values without a mark were called inactive. Active and inactive are the calls of the source. The call rests on the fitted dose curve; in most records, active means well fitted curve in the direction sought with a large enough effect; inconclusive means small, poorly fitted or top-dose-only effect, or another doubt; inactive means no such curve, though single readings can be large; an effect the other way counts as inactive or inconclusive.

Legend:
[1] = target: Cellular tumor antigen p53 (Homo sapiens) (UniProt P04637); test: Primary qHTS for small molecule compounds that upregulate eGFP-tagged delta133p53alpha (in N-terminal) cells. (AID 2060322); conditions: NCI-H358 eGFP-delta133p53alpha fluorescence, 24 h; activation: stronger effect = higher value; further: nearly all actives have a fitted effect of over 75% in size; further: potency means the concentration at half of the fitted maximal effect;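 on activation: cells pre-induced with doxycycline then dosed without doxycycline; series mostly up to about 56 µM; 0% = DMSO vehicle and 100% = reference activator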
Sequence of Cellular tumor antigen p53 (Homo sapiens) (P04637 whole entry, looked up): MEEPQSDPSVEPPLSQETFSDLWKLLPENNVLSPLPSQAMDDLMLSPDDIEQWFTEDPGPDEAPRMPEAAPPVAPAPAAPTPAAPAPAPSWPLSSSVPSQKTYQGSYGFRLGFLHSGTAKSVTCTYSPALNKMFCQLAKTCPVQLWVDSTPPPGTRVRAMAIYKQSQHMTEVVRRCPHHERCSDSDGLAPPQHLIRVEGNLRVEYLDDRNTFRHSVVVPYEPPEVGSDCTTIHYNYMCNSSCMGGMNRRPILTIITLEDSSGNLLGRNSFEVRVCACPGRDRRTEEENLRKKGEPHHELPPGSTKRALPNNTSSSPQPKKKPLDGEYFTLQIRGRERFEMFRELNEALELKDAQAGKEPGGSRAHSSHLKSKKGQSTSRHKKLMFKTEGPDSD
Outline: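 NCI-H358 cells pre-induced 24 h with 10 ng/ml doxycycline for eGFP-delta133p53alpha, plated dox-free and exposed 24 h at 37C to titrated compounds. Fixed, Hoechst-stained; gated GFP peak intensity by laser scanning cytometry, normalized to DMSO (0%) and 57.5 uM 5-azacytidine (100%).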

[2] = target: Aldehyde dehydrogenase, mitochondrial (Homo sapiens) (UniProt P05091); test: qHTS for Inhibitors of the Aldehyde Dehydrogenase Family (ALDH2) Primary screen (AID 2061308);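 further: plate controls were vehicle for no effect and reference inhibitor for full effect; nearly all actives have a fitted effect of over 55% in size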
[3] = target: Retinaldehyde dehydrogenase 3 (Homo sapiens) (UniProt P47895); test: qHTS for Inhibitors of the Aldehyde Dehydrogenase Family (ALDH1A3) Primary screen (AID 2061315);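 further: plate controls were DMSO vehicle for no effect and reference inhibitor for full effect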
[4] = BET inhibitor-based combinations targeting novel dependencies in MECOM-rearranged (r) AML: SET-2 cell line (AID 2202231); conditions: SET-2 AML cells viability, CellTiter-Glo luminescence, 48 h; viability: stronger effect = lower value, concentration not given here; further: nearly all actives have a fitted effect of over 35% in size; further: potency means the concentration at half of the fitted maximal effect;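 on viability: plate controls were DMSO treated cells for no effect and wells without cells for full effect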
Outline: (§1)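 Each compound was tested at eleven concentrations on cells seeded at 500/well. After two days' incubation, ATP-based luminescence reported viability; responses relative to DMSO and blank wells yielded AUC and cell-line-centred Z-AUC.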

[5] = BET inhibitor-based combinations targeting novel dependencies in MECOM-rearranged (r) AML: OCI-AML3 cell line (AID 2202232); conditions: Potency: OCI-AML3 viability; further: nearly all actives have a fitted effect of over 35% in size; further: potency means the concentration at half of the fitted maximal effect
Outline: as §1

[6] = BET inhibitor-based combinations targeting novel dependencies in MECOM-rearranged (r) AML: MV-4-11 cell line (AID 2202233); further: nearly all actives have a fitted effect of over 45% in size; further: potency means the concentration at half of the fitted maximal effect
Outline: (§2)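 First, 500 cells per well were seeded; next, drugs were pinned as 11-point doses; then plates sat 48 hr in the incubator; finally CellTiter-Glo was added and luminescence read, with AUC and Z-AUC computed.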

[7] = BET inhibitor-based combinations targeting novel dependencies in MECOM-rearranged (r) AML: HNT-34 cell line (AID 2202234); further: nearly all actives have a fitted effect of over 35% in size; further: potency means the concentration at half of the fitted maximal effect
Outline: as §2

[8] = BET inhibitor-based combinations targeting novel dependencies in MECOM-rearranged (r) AML: UCSD-AML1 cell line (AID 2202235); further: nearly all actives have a fitted effect of over 40% in size; further: potency means the concentration at half of the fitted maximal effect
Outline: as §2

[9] = BET inhibitor-based combinations targeting novel dependencies in MECOM-rearranged (r) AML: AML-191 cell line (AID 2202236; further: nearly all actives have a fitted effect of over 35% in size; further: potency means the concentration at half of the fitted maximal effect)
Outline: as §1

[10] = BET inhibitor-based combinations targeting novel dependencies in MECOM-rearranged (r) AML: AML-194 cell line (AID 2202237; further: nearly all actives have a fitted effect of over 40% in size; further: potency means the concentration at half of the fitted maximal effect)
Outline: as §1

CN1CCC(CNc2ccc3ncc(-c4cccc(OC(F)(F)F)c4)n3n2)CC1
Potency [1]: 26.9 µM (active)
Potency [2]: inactive
Potency [3]: inactive
Potency [4]: 11.8 µM (active)
Potency [5]: 8.33 µM (active)
Potency [6]: 0.166 µM (active)
Potency [7]: 5.25 µM (active)
Potency [8]: 5.9 µM (active)
Potency [9]: 5.25 µM (active)
Potency [10]: 4.17 µM (active)

O=C1NC(=O)C(c2cnc3ccccn23)=C1c1cn2c3c(cc(F)cc13)CN(C(=O)N1CCCCC1)CC2
Potency [1]: 30.1 µM (active)
Potency [2]: inactive
Potency [3]: inactive
Potency [4]: 0.0417 µM (active)
Potency [5]: 2.95 µM (active)
Potency [6]: 0.186 µM (active)
Potency [7]: 0.0661 µM (active)
Potency [8]: 1.66 µM (active)
Potency [9]: 0.662 µM (active)
Potency [10]: 3.72 µM (active)

Cc1nc([C@](C)(O)CO)sc1-c1cnc(N)c(O[C@H](C)c2cc(F)ccc2-n2nccn2)c1
activation [1]: -10.7%
Potency [2]: inactive
Potency [3]: inactive
Potency [4]: 10.5 µM (active)
Potency [5]: 0.742 µM (active)
Potency [6]: 6.61 µM (active)
Potency [7]: 11.8 µM (active)
Potency [8]: 1.32 µM (active)
Potency [9]: 0.833 µM (active)
Potency [10]: 1.18 µM (active)

CCOC(=O)[C@H]1O[C@@H]1C(=O)N[C@@H](CC(C)C)C(=O)NCCC(C)C
activation [1]: 4.33%
Potency [2]: inactive
Potency [3]: inactive
viability [4]: 108%
Potency [5]: 18.6 µM (active)
Potency [6]: 14.8 µM (active)
Potency [7]: inactive
Potency [8]: inactive
Potency [9]: inactive
Potency [10]: inactive

CC(C)c1cnn2c(NCc3ccccc3)cc(N[C@@H](CO)[C@H](O)CO)nc12
Potency [1]: 544 nM (active) and 1.51 µM (active)
Potency [2]: inactive
Potency [3]: inactive
Potency [4]: 0.296 µM (active)
Potency [5]: 0.468 µM (active)
Potency [6]: 0.372 µM (active)
Potency [7]: 0.296 µM (active)
Potency [8]: 0.372 µM (active)
Potency [9]: 0.296 µM (active)
Potency [10]: 0.372 µM (active)

OCCCNc1cc(-c2ccnc(Nc3cccc(Cl)c3)n2)ccn1
Potency [1]: 172 nM (active) and 301 nM (active)
Potency [2]: inactive
Potency [3]: inactive
Potency [4]: 0.132 µM (active)
Potency [5]: 0.118 µM (active)
Potency [6]: 0.132 µM (active)
Potency [7]: 0.132 µM (active)
Potency [8]: 0.0833 µM (active)
Potency [9]: 0.0934 µM (active)
Potency [10]: 0.332 µM (active)

Cc1cnc(Nc2ccc(OCCN3CCCC3)cc2)nc1Nc1cccc(S(=O)(=O)NC(C)(C)C)c1
activation [1]: 27.2% and -7.14% and 27.9%
Potency [2]: inactive
Potency [3]: inactive
Potency [4]: 4.68 µM (active)
Potency [5]: 2.63 µM (active)
Potency [6]: 0.742 µM (active)
Potency [7]: 1.66 µM (active)
Potency [8]: 2.35 µM (active)
Potency [9]: 3.32 µM (active)
Potency [10]: 5.25 µM (active)

COC(=O)c1ccc2c(C(=Nc3ccc(N(C)C(=O)CN4CCN(C)CC4)cc3)c3ccccc3)c(O)[nH]c2c1
activation [1]: 5.68%
Potency [2]: inactive
Potency [3]: inactive
Potency [4]: 11.8 µM (active)
Potency [5]: 10.5 µM (active)
Potency [6]: 0.166 µM (active)
Potency [7]: 1.32 µM (active)
Potency [8]: 5.25 µM (active)
Potency [9]: 5.25 µM (active)
Potency [10]: 5.25 µM (active)

COc1ccc(F)c(F)c1C(=O)c1cnc(NC2CCN(S(C)(=O)=O)CC2)nc1N
Potency [1]: 2.73 µM (active) and 2.69 µM (active)
Potency [2]: inactive
Potency [3]: inactive
Potency [4]: 2.09 µM (active)
Potency [5]: 1.86 µM (active)
Potency [6]: 1.32 µM (active)
Potency [7]: 2.35 µM (active)
Potency [8]: 1.66 µM (active)
Potency [9]: 2.09 µM (active)
Potency [10]: 2.09 µM (active)

CN1C(=O)N[C@@H](Cc2c[nH]c3c(Cl)cccc23)C1=O
activation [1]: -25.9%
Potency [2]: inactive
Potency [3]: inactive
viability [4]: 110%
Potency [5]: inactive
Potency [6]: inactive
Potency [7]: inactive
Potency [8]: inactive
Potency [9]: inactive
Potency [10]: inactive

NS(=O)(=O)c1cc(Cl)c(Cl)c(S(N)(=O)=O)c1
activation [1]: -9.17% and 1%
Potency [2]: inactive
Potency [3]: inactive
viability [4]: 115%
Potency [5]: inactive
Potency [6]: inactive
Potency [7]: inactive
Potency [8]: inactive
Potency [9]: inactive
Potency [10]: inactive

CCCCCCCCCC(=O)N[C@@H](Cc1c[nH]c2ccccc12)C(=O)N[C@H](CC(N)=O)C(=O)N[C@@H](CC(=O)O)C(=O)N[C@@H]1C(=O)NCC(=O)N[C@@H](CCCN)C(=O)N[C@@H](CC(=O)O)C(=O)N[C@H](C)C(=O)N[C@@H](CC(=O)O)C(=O)NCC(=O)N[C@H](CO)C(=O)N[C@@H]([C@@H](C)CC(=O)O)C(=O)N[C@@H](CC(=O)c2ccccc2N)C(=O)O[C@@H]1C
activation [1]: -9.73% and 21%
Potency [2]: inactive
Potency [3]: inactive
viability [4]: 107%
Potency [5]: inactive
Potency [6]: inactive
Potency [7]: inactive
Potency [8]: inactive
Potency [9]: inactive
Potency [10]: inactive

Cc1ccccc1C(C(=O)NC1CCCCC1)N(C(=O)CNc1ccc(C#N)cc1)c1cccc(F)c1 (stereo not given)
activation [1]: 17.1% and 3.57%
Potency [2]: inactive
Potency [3]: inactive
viability [4]: 109%
Potency [5]: inactive
Potency [6]: inactive
Potency [7]: inactive
Potency [8]: inactive
Potency [9]: inactive
Potency [10]: inactive

CCNC(=O)Nc1ncc(-c2cc(-c3c(C)cc(OC)cc3C)nc(-c3cnccn3)n2)s1
activation [1]: -5.36%
Potency [2]: inactive
Potency [3]: inactive
viability [4]: 114%
Potency [5]: inactive
Potency [6]: inactive
Potency [7]: inactive
Potency [8]: inactive
Potency [9]: inactive
Potency [10]: inactive
